Source: the supplement of paper PMC10646978
± gives the standard deviation.

Tests used:
Settings in all cases: modulator concentration 10 µM
[1] = system: RAW-Dual (murine macrophage reporter line); experiment: NF-kB reporter (SEAP) activity fold change vs agonist alone; higher = enhanced NF-kB activity
Method in brief: (§1)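 In 384-well plates holding 50 000 RAW-Dual murine macrophage reporter cells per well, compound at 10 μM final was pre-incubated for 1 hour at 37 °C, after which a PRR agonist was added overnight. Supernatant SEAP read with QUANTI-Blue at 620 nm absorbance reported NF-κB, and Lucia luciferase read with QUANTI-Luc luminescence reported IRF. Fold change values come from dividing each reporter signal by the mean of agonist-only control wells on the same plate, averaged over replicate plates with propagated errors.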

[2] = system: RAW-Dual (murine macrophage reporter line); experiment: IRF reporter (Lucia luciferase) activity fold change vs agonist alone; higher = enhanced IRF activity
Method in brief: as §1

[3] = system: RAW-Dual (murine macrophage reporter line); experiment: viability score (confluency relative to resting cells, overnight) (fraction); higher = more viable, active = viable (0.7 or more)
Method in brief: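 In 384-well plates, RAW-Dual macrophages received compound at a final 10 μM overnight. Two confluency masks were then made with IncuCyte software from IncuCyte images of all imaged wells. The viability score is defined as confluency relative to resting cells. Passing the cutoff required both masks to lie above 70% of resting cells.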

[4] = agonist: CpG ODN 1826 0.5 ug/mL

Row | Structure (SMILES) | NF-kB reporter [1, 4] | NF-kB reporter ([1]; agonist: LPS 0.1 ug/mL) | NF-kB reporter ([1]; agonist: MPLA […]) | IRF reporter ([2]; agonist: 3'3'-cGAMP 10 ug/mL) | IRF reporter ([2]; agonist: LPS 0.1 ug/mL) | IRF reporter ([2]; agonist: MPLA […]) | viability score [3]
1 | CN1C(C(=O)Nc2ccccn2)=C(O)c2sc(Cl)cc2S1(=O)=O | 0.744 ± 0.047 | 0.896 ± 0.094 | 1.08 ± 0.11 | 0.955 ± 0.043 | 1.43 ± 0.22 | 1.72 ± 0.59 | 0.967 (active)
2 | CCOc1ccc(S(=O)(=O)NC(C)(C)C)cc1C | 0.972 ± 0.081 | 0.852 ± 0.072 | 1.13 ± 0.12 | 0.971 ± 0.044 | 1.38 ± 0.082 | 1.53 ± 0.14 | 0.868 (active)
3 | Nc1c2c(nc3ccccc13)CCCC2O (configuration not stated) [Prestw-448] | 0.958 ± 0.059 | 0.88 ± 0.068 | 0.958 ± 0.026 | 1.01 ± 0.042 | 0.964 ± 0.05 | 0.906 ± 0.087 | 0.994 (active)
4 | CN1CCN(C(=O)CN2C(=O)c3cccc4cccc(c34)C2=O)CC1 | 0.881 ± 0.082 | 0.981 ± 0.061 | 0.88 ± 0.091 | 0.971 ± 0.026 | 1.21 ± 0.19 | 0.967 ± 0.26 | 1.01 (active)
5 | Cl.O=C1CN2Cc3c(ccc(Cl)c3Cl)NC2=N1 | 0.954 ± 0.13 | 0.963 ± 0.17 | 0.96 ± 0.077 | 0.959 ± 0.051 | 1.24 ± 0.29 | 0.993 ± 0.2 | 1.01 (active)
6 | CCc1nc(N)nc(N)c1-c1ccc(Cl)cc1 | 1.23 ± 0.11 | 1.07 ± 0.054 | 1.03 ± 0.054 | 0.941 ± 0.052 | 0.974 ± 0.07 | 0.865 ± 0.075 | 0.964 (active)
7 | O=C(NCCCn1ccc2cccnc21)c1nc2ccccc2s1 | 0.766 ± 0.19 | 1.04 ± 0.092 | 1.09 ± 0.07 | 0.813 ± 0.071 | 0.942 ± 0.22 | 1.02 ± 0.15 | 1 (active)
8 | CCOc1ccc(C=NNc2nc(C)cs2)c(O)c1 | 0.949 ± 0.087 | 0.965 ± 0.13 | 1.03 ± 0.073 | 0.624 ± 0.024 | 0.988 ± 0.069 | 0.981 ± 0.15 | 0.999 (active)
9 | CCN1CCN(Cc2ccc(Nc3ncc(F)c(-c4cc(F)c5nc(C)n(C(C)C)c5c4)n3)nc2)CC1.CS(=O)(=O)O | 0.095 ± 0.023 | 0.793 ± 0.04 | 3.04 ± 0.21 | 0.29 ± 0.018 | 0.19 ± 0.035 | 0.314 ± 0.03 | 0.852 (active)
10 | COc1cc(NC(=O)COc2cc(C)c(Cl)c(C)c2)cc(OC)c1 | 1.02 ± 0.18 | 0.954 ± 0.078 | 0.854 ± 0.098 | 0.93 ± 0.025 | 1.06 ± 0.12 | 1.04 ± 0.12 | 1 (active)
11 | CC1=C(C(=O)Nc2cccc(C)n2)C(c2ccsc2)C2=C(CC(C)(C)CC2=O)N1 (configuration not stated) | 1.04 ± 0.16 | 1.02 ± 0.057 | 0.996 ± 0.059 | 0.954 ± 0.04 | 1.2 ± 0.086 | 0.979 ± 0.12 | 1.01 (active)
12 | O=C(NN=Cc1cccc(Cl)c1Cl)c1cc(O)cc(O)c1 | 1.02 ± 0.084 | 0.918 ± 0.092 | 1.07 ± 0.1 | 0.934 ± 0.079 | 1.19 ± 0.22 | 1.3 ± 0.22 | 1.04 (active)
13 | CC(C)c1c(C(=O)Nc2ccccc2)c(-c2ccccc2)c(-c2ccc(F)cc2)n1CC[C@@H](O)C[C@@H](O)CC(=O)O [Prestw-1232] | 1.63 ± 0.21 | 1.05 ± 0.11 | 1.16 ± 0.033 | 0.893 ± 0.036 | 0.928 ± 0.068 | 1.13 ± 0.12 | 0.995 (active)
14 | Cl.Cl.Clc1ccc(Nc2nnc(Cc3ccncc3)c3ccccc23)cc1 | 1.04 ± 0.15 | 1 ± 0.24 | 1.14 ± 0.31 | 0.628 ± 0.021 | 1.12 ± 0.2 | 0.926 ± 0.14 | 0.979 (active)
15 | CC1=C(C(=O)OCC(F)(F)C(F)(F)F)C(c2ccccc2)NC(=O)N1 (configuration not stated) | 0.847 ± 0.052 | 0.975 ± 0.077 | 0.863 ± 0.053 | 1.31 ± 0.05 | 1.34 ± 0.089 | 1.23 ± 0.23 | 0.934 (active)
16 | COc1ccnc(CS(=O)c2nc3ccc(OC(F)F)cc3[nH]2)c1OC (configuration not stated) | 1.18 ± 0.16 | 0.901 ± 0.1 | 0.879 ± 0.053 | 0.901 ± 0.056 | 1.07 ± 0.11 | 1.15 ± 0.15 | 0.999 (active)
17 | O=C1CCCC2=C1C(c1ccc(C(F)(F)F)cc1)Nc1ccc(C(=O)c3ccccc3)cc1N2 (configuration not stated) | 0.885 ± 0.08 | 1.19 ± 0.068 | 0.759 ± 0.045 | 1.55 ± 0.091 | 1.36 ± 0.14 | 1.04 ± 0.12 | 0.942 (active)
18 | Cn1c(=O)cc(N2CCC[C@@H](N)C2)n(Cc2ccccc2C#N)c1=O | 1.19 ± 0.25 | 1.25 ± 0.28 | 2.23 ± 1.3 | 0.958 ± 0.031 | 1.3 ± 0.35 | 1.33 ± 0.26 | 0.99 (active)
19 | Cc1cc(OC2CCN(S(=O)(=O)CCc3ccccc3)C2)cc(=O)n1C (configuration not stated) | 1.13 ± 0.069 | 0.929 ± 0.088 | 1.15 ± 0.067 | 0.7 ± 0.054 | 0.785 ± 0.19 | 0.738 ± 0.29 | 0.975 (active)
20 | Cc1ccc(F)c(NC(=O)Nc2ccc(-c3cccc4[nH]nc(N)c34)cc2)c1 | 0.692 ± 0.1 | 0.758 ± 0.2 | 1.59 ± 0.16 | 0.102 ± 0.0067 | 1.04 ± 0.22 | 1.19 ± 0.38 | 0.829 (active)
21 | O=C(NC1CC(=O)N(c2ccc(F)cc2)C1)c1ccc(Cl)cc1 (configuration not stated) | 1.06 ± 0.054 | 1.11 ± 0.088 | 0.877 ± 0.039 | 0.944 ± 0.064 | 1.24 ± 0.11 | 1.2 ± 0.3 | 0.991 (active)
22 | CCOc1ccc(C=Nc2cccc3ncccc23)cc1 | 0.971 ± 0.084 | 1.02 ± 0.067 | 0.958 ± 0.077 | 0.424 ± 0.019 | 1.15 ± 0.11 | 0.979 ± 0.095 | 1 (active)
23 | CN1CCC[C@@H]1CCO[C@](C)(c1ccccc1)c1ccc(Cl)cc1.O=C(O)/C=C/C(=O)O | 1.17 ± 0.29 | 1.01 ± 0.13 | 1.06 ± 0.1 | 0.526 ± 0.021 | 1.28 ± 0.17 | 1.63 ± 0.16 | 0.321 (inactive)
24 | Cc1ccccc1C(=O)Nc1ccc(C(=O)N2CCCC(O)c3cc(Cl)ccc32)c(C)c1 (configuration not stated) | 1.02 ± 0.2 | 1.09 ± 0.15 | 0.92 ± 0.056 | 0.601 ± 0.019 | 1.04 ± 0.29 | 1.07 ± 0.13 | 0.998 (active)
25 | O=S(=O)(c1ccccc1)N1CCOCC1 | 0.956 ± 0.057 | 0.992 ± 0.061 | 0.935 ± 0.071 | 0.981 ± 0.033 | 1.33 ± 0.21 | 1.15 ± 0.15 | 1 (active)
26 | CS(=O)(=O)N(CC(=O)Nc1ccccc1Cl)c1ccc(Cl)c(C(F)(F)F)c1 | 0.753 ± 0.067 | 1.08 ± 0.062 | 0.874 ± 0.052 | 1.52 ± 0.11 | 1.35 ± 0.14 | 1.25 ± 0.2 | 0.961 (active)
